Only some compounds are listed: those with a hit (about 2.3% of all), similar ones and a draw of the others.
Akt phos inh – inhibitors of Akt phosphorylation | Neuro2A IGF-stimulated pAkt S473 HTRF, 20 min; hits give low values | activity change, % for hits at 50 µM | hit rate 0.32% among 360,000 | AID 651550; in the data active means activity change below about -80%; inconclusive means mostly about -51% to -80%; further: on the % scale 0 is the no-effect control and ±100 the full control effect
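Neuro2A cells in DMEM with 0.5% FBS, overnight at 37 deg C, given compound at single 50 µM final, then IGF (6 nM final) for 20 min at 37 deg C. Lysed; phospho-Akt Ser473 by HTRF after 24 h, 665/615 ratio.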
FUS yeast rescue – suppressors of FUS proteinopathy in yeast; S. cerevisiae FUS-expressing, growth rescue, OD600, 24 h; hit rate 0.24% among 390,000; AID 1347120; Potency, µM (doses to about 76.6 µM), actives largely listed as activators;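 further: potency means the concentration at half of the fitted maximal effect; plate controls were DMSO vehicle for no effect and reference control for full effect; nearly all actives have a fitted effect of over 55% in size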
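S. cerevisiae expressing FUS from galactose induction served as the toxicity model. Growth after 24hr at 30C, read as absorbance at 600 nm, indicates suppression of toxicity; compounds dosed at several concentrations.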
Abeta rescue – restores growth of yeast expressing A-beta42 peptide; yeast expressing A-beta42, growth rescue, OD600, 48 h; response scale: 0% DMSO, 100% iron-clioquinol control; Potency, µM (top dose mostly 46.1 µM), actives largely listed as activators; hit rate 0.063% among 410,000; AID 1347071; further: potency means the concentration at half of the fitted maximal effect; nearly all actives have a fitted effect of over 55% in size
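Growth rescue measured by 600 nm absorbance after 48 h yeast culture at 30 C with compound. Values normalized between DMSO and an equimolar ferric chloride plus clioquinol control.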
TDP-43 yeast inh – inhibitors of TDP-43 toxicity in yeast | TDP-43 expressing yeast growth rescue, BacTiter-Glo, 24 h | Potency, µM (series often up to 46.1 µM), inactives show at the highest dose growth rescue (activation), usual class: activators | hit rate 1.8% among 410,000 | AID 652104; further: potency means the concentration at half of the fitted maximal effect; % of control where 0% means no effect; nearly all actives have a fitted effect of over 50% in size
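In this qHTS, compounds that restore growth of yeast expressing TDP-43 appear as activators. Cells (OD600=0.02, galactose medium, raffinose-pregrown) are incubated with compound 24 hr at 30 deg C and growth is quantified by BacTiter-Glo.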
aSyn rescue – alpha-synuclein toxicity inhibition in yeast | Yeast expressing alpha-synuclein, growth rescue, BacTiter-Glo, 24 h | Potency, µM (titrated, usually from 46.1 µM), for inactives: top-dose growth rescue (activation), usual class: activators | hit rate 0.14% among 370,000; further: potency means the concentration at half of the fitted maximal effect; % of control where 0% means no effect; nearly all actives have a fitted effect of over 65% in size
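Rescue of yeast growth: cells expressing toxic alpha-synuclein, induced in galactose at OD600 0.02, incubated with compound 24 h at 30 C. ATP luminescence quantified growth; inhibitors of toxicity appear as activators.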
Numbers without * were called inactive; i = inactive; u = inconclusive; x = no result shown; [ ] = dose if it differs, or a comment. Unless noted, the call rests on the fitted dose curve; in most records, active means well fitted curve in the direction sought with a large enough effect; inconclusive means small, poorly fitted or top-dose-only effect, or another doubt; inactive means no such curve, though single readings can be large; an effect the other way counts as inactive or inconclusive.

SMILES	Akt phos inh	FUS yeast rescue	Abeta rescue	TDP-43 yeast inh	aSyn rescue
CCCN(CCC)C(=O)COc1cc(=O)n(CC)c2ccccc12	i	i	i	8.1%	0.9%
Cc1ccc(S(=O)(=O)NCCc2nnc3ccc(SCc4ccccc4F)nn23)cc1	x	i	i	9.8%	x
CCOc1cccc(NC(=O)C2CC(=O)N(C)C(=Nc3ccc(F)cc3)S2)c1 (configuration not stated)	x	i	15.8µM*	25.1µM*	x
COc1ccc2c(c1)c(=O)oc1cc(OCC(=O)NC3CCCCC3)ccc12	i	i	u	15.8µM*	0.2%
O=C1CC(c2ccccc2)Sc2ccccc2N1 (configuration not stated)	x	i	i	11.2µM*	x
CCN1C(=O)[C@H]2[C@@H](c3ccc(-c4cccc(Cl)c4)cc3)N[C@@](Cc3ccccc3)(C(=O)OC)[C@H]2C1=O	i	14.1µM*	i	2.8%	16.3%
COc1cccc(CNc2ncnc3c2nnn3C)c1	x	i	i	u	x
O=C(COc1ccc(F)cc1)Nc1ccc(Cl)c(-c2nc3ccccc3[nH]2)c1	x	i	i	29.7%	x
CC(=O)Nc1ccc(NC(=O)c2cc(C)nn2-c2ccccc2)cc1	i	i	i	13.1%	0.2%
CCCN1CNc2c(c(=O)[nH]c(=S)n2CCc2c(C)cccc2C)C1	x	x	x	x	-2.5%
CCCn1c(C)cc(C(=O)COc2ccc(-c3nnco3)cc2)c1C	i	i	i	28.2µM*	10.9%
Cc1nc2cc(NCc3nc4ccccc4n3Cc3ccccc3)ccc2n1C	i	x	i	-11.3%	-7.9%
CCOc1ccc(NC(=O)/C=C\C(=O)N(c2ccc(C(C)C)cc2)C(C(=O)NCc2ccco2)c2ccc(F)cc2)cc1 (configuration not stated)	x	u	i	2.9%	x
O=C(Nc1nc(-c2ccco2)c(-c2ccco2)s1)C1CCC1	i	i	i	35.5µM*	-30.1%
OCCCCC#Cc1c(-c2ccsc2)sc2ccccc12	i	i	i	14.1µM*	-34.1%
CCOc1ccc(CCNC(=O)c2nc(-c3cccc(F)c3)n3c2CCCCC3)cc1OCC	x	u	i	17.8µM*	x
COc1ccc(-n2ncc3c(NCC(C)C)ncnc32)cc1	i	i	i	11.2µM*	1.1%
Cc1cc(C)cc(OCC(=O)NCC(c2ccc(Cl)cc2)N2CCCCC2)c1 (configuration not stated)	x	i	i	20.4%	x
C(=C\c1ccccc1)/CSc1nnc(Cc2cccs2)n1-c1ccccc1	x	i	x	x	x
COc1cc(C(=O)Nc2cccc(-c3nnc(-c4ccco4)o3)c2)ccc1OC(C)=O	i	i	i	20.0%[9.22 µM]	2.3%
C=Cc1ccc(CC2(C)C(=O)Nc3ccc(Cl)cc32)cc1 (configuration not stated)	x	i	u	0.0%	u
COc1cc(C2C=C(C34CC5CC(CC(C5)C3)C4)NC(=S)N2)cc(OC)c1OC (configuration not stated)	-112.9%*	i	i	-8.4%	-1.1%
Cc1cccc([C@@H]2[C@@H]3C(=O)N(Cc4ccccc4)C(=O)[C@@H]3[C@]3(Cc4ccccc4)C(=O)N(c4cccc(F)c4)C(=O)N23)c1	i	i	i	-8.3%	-2.4%
C/C(=N\Nc1ccccc1Cl)c1ccc(-n2ccnc2)cc1	i	i	i	7.08µM*	0.3%
CCOc1ccc(OCC)c(NC(=O)CCC(=O)N2CCOc3ccccc32)c1	x	i	i	9.7%	x
SMILES	Akt phos inh	FUS yeast rescue	Abeta rescue	TDP-43 yeast inh	aSyn rescue
CCCCCCCCN1C(=O)[C@H](CC(=O)NCc2ccc(OC)c(OC)c2)C[C@@]2(C(=O)OC)CCCCC=C12	i	u	i	20µM*	16.9%
COc1ccc(CNC(=O)c2ccc3c(Cl)c4c(nc3c2)CCCC4)c(OC)c1	x	i	i	20µM*	x
Cc1ccc(CC(=O)Nc2ccc3c(c2)N(C)C(=O)c2ccccc2S3)cc1	x	i	i	0.7%	x
Oc1ccc(C2C[C@H]3CC[C@@H]2C3)cc1O (some centres not stated)	i	i	u	14.1µM*	3.3%
O=[N+]([O-])c1ccc(N2CCN(Cc3ccccc3)CC2)s1	i	i	i	-7.4%	-10.9%
Cc1cc2oc(C(=O)NCc3ccc4c(c3)OCO4)c(C)c2cc1C	i	i	i	0.0%	2.5%
O=C(N/N=C/C=C/c1ccco1)c1ccccc1Cl	i	39.8µM*	i	-6.6%[1.82 µM]	9.3%
Cc1ccc(-c2nnc(-c3cccnc3)o2)cc1	i	i	i	5.2%	-1.4%
O=C(N/N=C/c1ccccc1)NC1CCCCC1	i	x	i	21.4%	3.3%
O=C(NCc1ccc(F)cc1)c1ccc2c(Cl)c3c(nc2c1)CCCC3	x	i	u	0.0%	x
CCOc1nc(S(=O)(=O)c2ccc(C)cc2)c(Cl)s1	i	i	i	2.6%	1.2%
O=c1c2sc(-c3ccccc3)cc2nc2n1CCC2	i	i	i	12.6µM*	u
CCc1ccccc1NC(=O)c1ccc(CN2C(=O)CCn3nc(C)cc32)cc1	x	i	i	5.9%	x
CCCc1ccc(-c2csc(NC(=O)C3=COCCO3)n2)cc1	i	i	i	15.8µM*	-4.9%
COc1ccc(CCn2c(N)c(C(=O)NCc3ccco3)c3nc4ccccc4nc32)cc1	i	x	i	17.9%	21.2%
CCOC(=O)c1cnc2ccc(OCC)cc2c1N1CCN(c2ccccc2F)CC1	x	u	i	15.8µM*	x
COc1cc2c(NC3CCN(C)CC3)nc(N3CCCCC3)nc2cc1OCCOCCN1CCCC1	x	x	x	x	5.5%
CCc1ccccc1NC(=O)Cn1c(=O)n(CCCCCC(=O)NCc2ccc(C)cc2)c(=O)c2sccc21	x	i	i	-3.3%	x
CC(O)(c1ccccc1)c1nc(-c2cccc(F)c2)cs1 (configuration not stated)	i	i	i	0.0%	18.7%
COc1ccc(C(=O)NNC(=S)NC(=O)c2ccc(Br)o2)cc1OC	i	i	i	3.55µM*	7.7%
CCOc1ccc2c(c1)-c1c(ssc1=S)C(C)(C)N2	i	i	i	22.4µM*	1.2%
Cc1ccc2c(c1)N(Cc1ccccc1)C(=O)C(C)O2 (configuration not stated)	i	i	i	u	12.8%
CCn1c(CN2c3ccccc3Sc3ccccc32)n[nH]c1=S	i	i	15.8µM*	-0.1%	21.3%
